From PubChem
Pf growth 96h: Primary qHTS for delayed death inhibitors of the malarial parasite plastid, 96 hour incubation; P. falciparum luciferase reporter growth, 96 h; 320,000 compounds, 6.9% hits; AID 504834, 2011; Potency, µM (titrated, usually from 28.7 µM), inactives show at the top dose activity change, negative = inhibition, actives largely listed as inhibitors
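P. falciparum expressing integrated firefly luciferase grown in erythrocytes (2% hematocrit, 0.05% parasitemia final) with compounds for 96 hours at 37 C, 5% CO2. Growth inhibition read as loss of luminescence after adding luciferase detection reagent.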
Pf growth 48h: Primary qHTS for delayed death inhibitors of the malarial parasite plastid, 48 hour incubation. P. falciparum luciferase growth in erythrocytes, 48 h. Potency, µM (doses to about 28.7 µM), for the others: at the highest dose activity change, negative = inhibition, usual class: inhibitors. 310,000 compounds, 5.9% hits
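Luciferase-expressing parasites in RBCs, 2% Hct / 0.1% parasitemia final; RPMI 1640 + 0.5% Albumax; 37 C, 5% CO2, one generation; luminescence read-out, lower signal = inhibition.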
AMA1 RON2 block: qHTS for Inhibitors of AMA1-RON; Towards Development of Antimalarial Drug Lead: Primary Screen; AlphaScreen AMA1-biotinylated RON2 peptide binding; 360,000 compounds, 0.2% hits; Potency, µM (series often up to 58.2 µM), for the others: top-dose activity change, negative = inhibition, usual class: inhibitors; Plasmodium falciparum AMA1 (3D7) - RON2 peptide interaction;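 note: 0% = vehicle wells and -100% = peptide control; nearly all actives have a fitted effect of over 45% in size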
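AMA1 (3D7) with his tag at 25 nM final met compounds first, then biotinylated RON2 peptide at 25 nM; detection used donor plus acceptor beads, 10 µg/mL apiece, read by AlphaScreen after 30 min at room temperature.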
HCV inh: qHTS Assay for Inhibitors of Hepatitis C Virus (HCV); Huh7.5.1 HCVcc-Cre infection, luciferase reporter, 44 h; AID 651820, 2012; 340,000 compounds, 3.4% hits; Potency, µM (top dose mostly 41.8 µM), without a hit: at the top dose activity change, negative = inhibition, most hits filed as inhibitors
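Infectious HCV cell culture screen: compound-treated cells (1,000/well, pre-plated 4 h) are infected with HCVcc-Cre at roughly 0.5 moi and grown 44 h. Infection is quantified by luciferase signal after 15 min substrate incubation at room temperature.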
* marks the source's active call; other numbers are inactive results; ? = inconclusive; . = not tested or not shown. This is a sample that favours compounds with a hit; in the whole collection about 11% have one here. Calls come from the whole dose curve; as a rule, active = well fitted curve in the direction sought with a large enough effect; inconclusive = small, poorly fitted or top-dose-only effect, or another doubt; inactive = no such curve, though single readings can be large; an effect the other way counts as inactive or inconclusive. Unless noted, % is set by controls: 0 for no effect and ±100 for the full control effect; potency is the fitted concentration of half-maximal effect.

SMILES	Pf growth 96h	Pf growth 48h	AMA1 RON2 block	HCV inh
S=C(NCCc1ccccc1)Nc1cccc2cnccc12	4%	-2%	1%	?
CC1CCN(S(=O)(=O)c2cccc3cccnc23)CC1	-12%	4%	-3%	-4%
CCC1OC(=O)C(C)C(OC2C[C@@](C)(OC)C(O)C(C)O2)C(C)C(O[C@@H]2OC(C)CC(N(C)C)C2O)[C@](C)(O)CC(C)C(=NOCOCCOC)C(C)C(O)[C@]1(C)O (stereo partly specified)	7.4µM*	?	7%	4%
Cc1ccc2[nH]c(=O)c(CN(Cc3ccc4c(c3)OCO4)Cc3nnnn3C3CCCC3)cc2c1	-1%	10µM*	-29%	?
COc1ccc(-n2nc3c(N4CCC(C(=O)NCc5ccccc5C)CC4)nnc(C)c3c2C)cc1	?	?	-2%	11µM*
COc1ccc(S(=O)(=O)N(C)C[C@H]2Oc3ncc(Br)cc3C(=O)N([C@@H](C)CO)C[C@@H]2C)cc1	.	.	-8%	.
COc1ccc2oc(=N)c(-c3nnc4n3CCCCC4)cc2c1	.	39%	14%	0%
COc1ccc(C2CC(c3ccccc3Br)=NN2c2ccc(S(N)(=O)=O)cc2)cc1 (stereo unspecified)	.	.	20%	11µM*
NC(Cc1ccccc1)c1csc(Nc2ccc(C(=O)c3ccccc3)cc2)n1 (stereo unspecified)	.	.	0%	.
O=C(NCCCN1CCC(Cc2ccccc2)CC1)c1ccc2nc(N3CCOCC3)sc2c1	?	10µM*	5%	10µM*
COc1cc2cc(C(=O)Nc3ccccc3)c(N)nc2cc1OC	?	2.3µM*	12%	-16%
OC(CNCc1ccccc1)(c1ccc(F)cc1)c1ccc(F)cc1	2.1µM*	4.7µM*	1%	-3%
CNC(=O)c1ccc(Nc2nc(-c3ccccc3)nc3ccccc23)cc1	?	-25%	12%	?
Cc1onc(-c2c(F)cccc2Cl)c1-c1nnc(-c2ccc(C(F)(F)F)cc2)o1	8.3µM*	8.3µM*	6%	-42%
Brc1ccc(-c2nc3c4ccccc4ccn3c2Cc2ccccc2)cc1	.	.	2%	.
CSc1ccccc1C(=O)N(C)C(c1ccccc1)c1ccccc1	10µM*	?	7%	?
Cc1sc2ncn(CC(=O)Nc3cccc(S(N)(=O)=O)c3)c(=O)c2c1-c1ccccc1	1%	11%	1%	-3%
Cn1cnc(S(=O)(=O)Nc2ccc(Cl)c(C(F)(F)F)c2)c1	29%	17%	0%	9%
COc1ccc(Cc2c(O)[nH]c(=S)[nH]c2=O)cc1	0.37µM*	4%	0%	-7%
Cc1ccc(S(=O)(=O)N2CCCC(C(=O)NCc3ccco3)C2)cc1Cl (stereo unspecified)	13µM*	?	5%	-8%
O=C1CCN(Cc2ccccc2)C=C1c1ccc(Br)cc1	.	.	-20%	10µM*
O=C(C1=C[C@@H](C2CCCCC2)C[C@@H](OCc2ccc(CO)cc2)O1)N1CCN(Cc2ccccc2)CC1	4.1µM*	4.1µM*	?	-18%
C=CCNC(=O)CSc1nc2cc(C(=O)OCC)ccc2n1CC	10µM*	.	-6%	-17%
COc1ccccc1NC(=O)CNC(c1ccccc1)c1ccccc1	?	?	-6%	-10%
CC[C@@]1(O)C(=O)OCc2c1cc1n(c2=O)Cc2cc3c(N)cccc3nc2-1	1.2µM*	1.9µM*	22%	27%
Cc1cc(C(=O)Nc2nncs2)oc1C	2.6µM*	42%	6%	13%
CCC(C)[C@H](NC(=O)N1CC(=O)Nc2ccccc21)C(=O)N[C@@H](C(=O)O)c1ccccc1 (stereo partly specified)	?	12%	27%	23%
CCOC(=O)N/N=C(\C)c1ccccc1OC(F)F	9.3µM*	?	17%	21%
O=C(NN=C1CCCC1)c1cc(Br)ccc1O	?	28%	55%	5%
